Experiment [1] has as its system Plasmodium falciparum Sir2 (PF13_0152, Sir2A). In words: Plasmodium falciparum Sir2A binding compounds – biochemical, small-molecule microarray, 635 nm fluorescence, primary screen (AID 1098).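 Further: score merges spot fluorescence intensity with its signal-to-noise ratio.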 As to conditions: fluorescence 635 nm, higher = more signal.
The nature of experiment [2]: probe aDKK1 binding to arrayed compounds – biochemical, biotinylated probe, 635/667 nm fluorescence, primary screen (AID 1099).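 Further: score merges 667nm spot fluorescence with signal to noise across triplicate slides.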 As to conditions: small-molecule microarray, higher = more signal.
Experiment [3] in a line: probe aCHRDL2 binding to arrayed compounds – biochemical, biotinylated probe, 635/667 nm fluorescence, primary screen (AID 1100). The note with it: small-molecule microarray, higher = more signal.
Experiment [4] in a line: change in splice reporter luminescence, either direction, cell-based, HEK293, spliceosome inhibition project, primary screen (AID 1101).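 Further: HEK293 cells carrying a splicing-competent luciferase reporter gene; test concentration not given here.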 As to conditions: HEK293 splicing luciferase reporter, 24 h, higher = more signal, called active from +8 up or from −8 down. (Reporter assays use an easily measured gene product as a stand-in for the process of interest.)
Experiment [5] deals with Fibroblast growth factor 10 (Homo sapiens) (UniProt O15520). In words: compounds binding fibroblast growth factor 10 – biochemical, small-molecule microarray, 635 nm fluorescence, primary screen (AID 1102). The note with it: FGF10 binding, fluorescence 635 nm, higher = more signal.
Chain of Fibroblast growth factor 10 (Homo sapiens) (O15520 whole entry, looked up): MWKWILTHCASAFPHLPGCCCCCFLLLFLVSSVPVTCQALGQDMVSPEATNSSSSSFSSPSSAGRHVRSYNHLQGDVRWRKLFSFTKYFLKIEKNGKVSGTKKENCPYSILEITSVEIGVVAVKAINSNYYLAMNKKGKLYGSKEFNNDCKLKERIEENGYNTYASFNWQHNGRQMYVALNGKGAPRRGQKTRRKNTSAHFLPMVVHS
Experiment [6] concerns glycogen synthase kinase-3 (GSK3A per assay name; protocol says GSK3B). Nature of the experiment: compounds binding glycogen synthase kinase-3 – biochemical, small-molecule microarray, 635 nm fluorescence, GSK3A, primary screen (AID 1103). Further: the record names both GSK3A and GSK3B. As to conditions: fluorescence 635 nm, higher = more signal.
The target of experiment [7] is Epidermal growth factor receptor (Homo sapiens) (UniProt P00533). In words: compounds binding epidermal growth factor receptor – biochemical, small-molecule microarray, 635 nm fluorescence, primary screen (AID 1104).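 Further: score merges 667 nm emission intensity with spot signal to noise over triplicate slides.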 As to conditions: EGFR binding, higher = more signal.
Chain of Epidermal growth factor receptor (Homo sapiens) (P00533 whole entry, looked up): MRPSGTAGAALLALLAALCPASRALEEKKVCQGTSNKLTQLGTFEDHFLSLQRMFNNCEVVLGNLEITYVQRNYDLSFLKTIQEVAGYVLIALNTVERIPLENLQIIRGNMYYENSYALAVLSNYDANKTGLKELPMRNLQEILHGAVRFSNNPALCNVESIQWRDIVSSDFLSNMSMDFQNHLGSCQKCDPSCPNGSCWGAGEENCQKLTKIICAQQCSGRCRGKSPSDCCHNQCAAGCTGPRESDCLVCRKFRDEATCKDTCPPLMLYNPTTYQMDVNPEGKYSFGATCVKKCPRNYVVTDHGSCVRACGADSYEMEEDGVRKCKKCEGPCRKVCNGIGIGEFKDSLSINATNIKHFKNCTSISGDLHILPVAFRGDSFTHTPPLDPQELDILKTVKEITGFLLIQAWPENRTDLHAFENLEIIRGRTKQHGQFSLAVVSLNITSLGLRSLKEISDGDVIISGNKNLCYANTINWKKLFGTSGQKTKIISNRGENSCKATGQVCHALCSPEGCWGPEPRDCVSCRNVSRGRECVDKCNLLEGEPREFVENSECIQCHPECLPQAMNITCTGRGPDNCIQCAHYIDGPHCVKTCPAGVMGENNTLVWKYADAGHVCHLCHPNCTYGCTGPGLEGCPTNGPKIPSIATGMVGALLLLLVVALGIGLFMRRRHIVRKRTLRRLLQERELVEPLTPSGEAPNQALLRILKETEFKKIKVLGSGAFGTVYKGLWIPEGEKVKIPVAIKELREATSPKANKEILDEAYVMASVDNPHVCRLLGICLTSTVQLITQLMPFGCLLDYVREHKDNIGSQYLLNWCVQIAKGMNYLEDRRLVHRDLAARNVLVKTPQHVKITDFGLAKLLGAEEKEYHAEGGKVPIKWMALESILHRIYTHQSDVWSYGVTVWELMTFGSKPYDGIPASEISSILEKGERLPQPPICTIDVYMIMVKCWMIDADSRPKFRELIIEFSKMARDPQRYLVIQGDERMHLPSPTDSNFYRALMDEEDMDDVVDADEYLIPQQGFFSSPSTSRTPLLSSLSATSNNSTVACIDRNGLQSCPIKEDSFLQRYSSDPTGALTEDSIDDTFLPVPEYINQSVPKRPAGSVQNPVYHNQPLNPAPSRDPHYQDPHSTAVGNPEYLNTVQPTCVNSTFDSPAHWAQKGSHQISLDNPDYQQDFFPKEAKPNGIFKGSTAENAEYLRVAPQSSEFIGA
In experiment [8] the target is Follistatin-related protein 3 (Homo sapiens) (UniProt O95633). Nature of the experiment: compounds binding follistatin-related protein 3 – biochemical, small-molecule microarray, 635 nm fluorescence, primary screen (AID 1105).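 Further: score merges emission near 667 nm and signal to noise per printed spot across three slides.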 The note with it: FSTL3 binding, higher = more signal.
Chain of Follistatin-related protein 3 (Homo sapiens) (O95633 whole entry, looked up): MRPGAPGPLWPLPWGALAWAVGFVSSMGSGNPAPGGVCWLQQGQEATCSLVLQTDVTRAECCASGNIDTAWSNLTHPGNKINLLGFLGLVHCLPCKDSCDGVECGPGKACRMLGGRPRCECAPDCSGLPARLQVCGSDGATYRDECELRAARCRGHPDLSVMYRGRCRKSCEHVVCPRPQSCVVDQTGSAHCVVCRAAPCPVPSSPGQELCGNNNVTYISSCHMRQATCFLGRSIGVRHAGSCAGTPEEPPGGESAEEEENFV
In experiment [9] the target is Dickkopf-related protein 1 (Homo sapiens) (UniProt O94907). In words: small molecules binding DKK1 protein – biochemical, small-molecule microarray, 635 nm fluorescence scan, primary screen (AID 1106).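 Further: score merges emission near 667 nm with signal to noise over three replicate slides.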 The note with it: higher = more signal.
Chain of Dickkopf-related protein 1 (Homo sapiens) (O94907 whole entry, looked up): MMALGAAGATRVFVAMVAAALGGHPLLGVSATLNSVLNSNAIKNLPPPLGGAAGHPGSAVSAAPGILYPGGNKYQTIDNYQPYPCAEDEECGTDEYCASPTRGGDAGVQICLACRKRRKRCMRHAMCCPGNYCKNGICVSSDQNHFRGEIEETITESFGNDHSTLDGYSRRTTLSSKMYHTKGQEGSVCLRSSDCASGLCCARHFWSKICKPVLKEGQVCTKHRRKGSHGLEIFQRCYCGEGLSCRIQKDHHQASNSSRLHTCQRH
The test system of experiment [10] is Inhibin beta A chain (activin A). In words: small molecules binding activin A – biochemical, small-molecule microarray, 635 nm fluorescence scan, primary screen (AID 1107).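 Further: mouse activin A protein probed at 4.33 µg/mL on printed slides; score merges bound-protein fluorescence near 667 nm with spot signal-to-noise.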 As to conditions: INHBA, higher = more signal.
Experiment [11] has as its system Human papillomavirus type 1a protein E7 (residues 44-93). In words: small molecules binding HPV E7 44-93 – biochemical, small-molecule microarray, residues 44-93, 635 nm fluorescence, primary screen (AID 1108).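 Further: E7 fragment applied at 1 µg/mL in TBST for 1 h at 4 C; score combines spot fluorescence with its signal to noise ratio.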 The note with it: fluorescence 635 nm, higher = more signal.
Experiment [12] is described as follows: hepatitis C replication reporter changes, two-sided – Huh7 cells, luciferase reporter, HCV replication inhibitor project, primary screen (AID 1109).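 Further: huh7 hepatoma cells harbouring a luciferase neomycin HCV replicon reporter; luciferase luminescence as measure of HCV replicon replication; test concentration not given here.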 As to conditions: Huh7 HCV replicon luciferase reporter, 48 h; higher = more signal.
Experiment [13] addresses Left-right determination factor 2 (Homo sapiens) (UniProt O00292). In words: small molecules binding LEFTY2 protein – biochemical, small-molecule microarray, 635 nm fluorescence scan, primary screen (AID 1110). As to conditions: higher = more signal.
Experiment [14] concerns the target Calmodulin-1 (Homo sapiens) (UniProt P0DP23). In words: small molecules binding calmodulin-1 with EGTA – biochemical, small-molecule microarray, Cy5-labelled CALM1, profiling panel (AID 1111).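 Further: labelled calmodulin applied in Tris saline Tween buffer holding calcium plus EGTA and DTT.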 The note with it: Cy5-CALM1 binding fluorescence, higher = more signal.
The target is the same in experiment [15]. Nature of the experiment: small molecules binding Ca-loaded calmodulin-1 – biochemical, small-molecule microarray, Cy5-labelled CALM1, plus calcium, artefact control for SMM control-protein annotation, profiling panel (AID 1112).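 Further: score merges spot fluorescence with signal to noise from triplicate slides.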 The note with it: Cy5-CALM1 binding fluorescence, higher = more signal.
The nature of experiment [16]: probe aWnt5a binding to arrayed compounds – biochemical, biotinylated probe, 635/667 nm fluorescence, primary screen (AID 1113).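 Further: score merges 667 nm fluorescence intensity with signal-to-noise per printed feature.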 As to conditions: small-molecule microarray, higher = more signal.
Experiment [17] is described as follows: probe aShh binding to arrayed compounds – biochemical, biotinylated probe, 635/667 nm fluorescence, primary screen (AID 1114).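 Further: probe is biotin-labelled aShh protein from a stem cell growth factor screen; measures binding of labelled protein to compounds printed on the slide; score merges feature fluorescence at 667 nm with signal-to-noise.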 The note with it: small-molecule microarray, higher = more signal.
A short description of experiment [18]: probe aNog binding to arrayed compounds – biochemical, biotinylated probe, 635/667 nm fluorescence, primary screen (AID 1115).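 Further: probe is biotinylated aNog protein used at 0.15 µg/mL for 1 h at 4 C; z-score combines 667 nm fluorescence of each spot with its signal to noise.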 As to conditions: small-molecule microarray, higher = more signal.
Experiment [19] addresses Torsin-1A-interacting protein 1 (Homo sapiens) (UniProt Q5JTV8). Nature of the experiment: compound microarray binding of lysate hLAP1 – cell lysate, small-molecule microarray, COS7 lysate, 635/667 nm fluorescence, primary screen (AID 1116). The note with it: 635 nm fluorescence, higher = more signal.
Experiment [20] addresses Alpha-bungarotoxin (Bungarus multicinctus) (UniProt P60615). Nature of the experiment: compounds binding labelled alpha-BTX control protein – biochemical, small-molecule microarray, Alexa647 label, 635/667 nm fluorescence, artefact control for SMM control protein annotation, profiling panel (AID 1117). As to conditions: alpha-BTX-A647 binding fluorescence, higher = more signal.

The source made the active and inactive calls.

Chain of Torsin-1A-interacting protein 1 (Homo sapiens) (Q5JTV8 whole entry, looked up): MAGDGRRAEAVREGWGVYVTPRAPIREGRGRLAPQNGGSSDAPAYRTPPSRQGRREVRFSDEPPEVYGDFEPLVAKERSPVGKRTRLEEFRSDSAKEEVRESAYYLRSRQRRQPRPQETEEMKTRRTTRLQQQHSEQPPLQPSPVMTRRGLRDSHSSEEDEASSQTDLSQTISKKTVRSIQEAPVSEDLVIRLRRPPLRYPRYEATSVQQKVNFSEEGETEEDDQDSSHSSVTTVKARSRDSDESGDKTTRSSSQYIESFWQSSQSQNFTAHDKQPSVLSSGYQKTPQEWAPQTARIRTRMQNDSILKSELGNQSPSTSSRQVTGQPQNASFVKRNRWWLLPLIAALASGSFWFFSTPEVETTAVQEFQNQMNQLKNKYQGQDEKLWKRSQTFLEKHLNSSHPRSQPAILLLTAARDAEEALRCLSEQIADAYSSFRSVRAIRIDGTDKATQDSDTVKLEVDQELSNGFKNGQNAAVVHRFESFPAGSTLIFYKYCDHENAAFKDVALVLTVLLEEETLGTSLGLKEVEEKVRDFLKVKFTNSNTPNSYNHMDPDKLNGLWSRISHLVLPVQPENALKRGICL
Chain of Left-right determination factor 2 (Homo sapiens) (O00292 whole entry, looked up): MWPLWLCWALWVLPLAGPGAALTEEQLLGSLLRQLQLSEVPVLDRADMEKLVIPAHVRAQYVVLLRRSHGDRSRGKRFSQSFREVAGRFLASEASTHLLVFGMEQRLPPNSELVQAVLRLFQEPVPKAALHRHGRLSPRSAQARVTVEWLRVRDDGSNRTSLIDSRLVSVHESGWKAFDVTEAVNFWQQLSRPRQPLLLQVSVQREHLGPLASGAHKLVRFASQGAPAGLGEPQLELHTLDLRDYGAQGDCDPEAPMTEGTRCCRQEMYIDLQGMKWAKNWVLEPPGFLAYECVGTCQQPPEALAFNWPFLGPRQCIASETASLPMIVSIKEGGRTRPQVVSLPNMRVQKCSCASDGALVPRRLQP
Chain of Alpha-bungarotoxin (Bungarus multicinctus) (P60615 whole entry, looked up): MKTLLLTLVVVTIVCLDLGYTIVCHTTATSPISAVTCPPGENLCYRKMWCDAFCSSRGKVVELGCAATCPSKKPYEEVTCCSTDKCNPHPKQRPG

On to `C=CC[C@@]1(C(=O)N2CCOCC2)N=C(c2ccc(OCCCO)cc2)O[C@@H]1c1ccccc1N=[N+]=[N-]`, for which the composite z-score in [1] is 0.904; in [2], 1.01; in experiment [3], 1.08; in experiment [5], 1.31; in experiment [6], 0.951; in [7], 0.279. Further, the composite z-score in [8] was 0.606; in experiment [9] it was 0.174; in [10], 1.16; in experiment [11], 1.45; in [13] it was 0.37; in experiment [14], 1.83. In addition, the composite z-score was 0.904 in experiment [15]; 0.171 in experiment [16]; -0.043 in experiment [17]; 1.82 in experiment [18]; 1.47 in experiment [19]; 1.8 in [20]. For the same molecule, the values for the z-score in [4] and in [12] were -2.33 (inactive) and -1.82, respectively.

Consider `C=CCC(OC(C)=O)[C@@H]1[C@@H](N(Cc2ccc(-c3cccc(C(F)(F)F)c3)o2)C(=O)c2ccc(C)cc2)c2cc(OCCCO)ccc2N1C(=O)c1ccc(-c2ccccc2)cc1` (stereo not given in full), for which the composite z-score in experiment [1] is 0.44; in [2] it was -0.0544; in [3], 0.0823; in experiment [5], 0.0825; in [6] it was -1; in experiment [7], -0.0697. In addition, the composite z-score in experiment [8] was 0.473; in experiment [9], -0.0581; in [10], 1.23; in [11], -0.734; in experiment [13] it was -0.0524; in [14] it was -0.201. Moreover, the composite z-score in experiment [15] is -0.147; in experiment [16] it was -0.124; in experiment [17] it was -0.16; in [18], -0.363; in experiment [19], -0.178; in experiment [20], -0.286. Further, the values for the z-score in experiment [4] and in experiment [12] were -0.714 (inactive) and -0.094, respectively.

Turning to `COC(=O)[C@@]1(Cc2ccccc2)[C@H]2c3cc(C(=O)N4CCCC4)n(C)c3C[C@H]2CN1C(=O)c1ccccc1`, the composite z-score in experiment [1] was 0.762; in experiment [2] it was 1.23; in [3], 0.892; in [5], -0.175; in [6] it was 0.237; in [7] it was -0.141. Further, the composite z-score in experiment [8] is 0.803; in [9] it was -0.477; in experiment [10], 1.1; in [11], 0.123; in [13] it was -0.302; in [14], 2.57. The composite z-score in experiment [15] was 0.961; in [16], -0.0481; in experiment [17] it was -0.2; in experiment [18], 0.268; in [19] it was 1.28; in experiment [20], 0.455. The results for the z-score in experiment [4] and in experiment [12] were -1.91 (inactive) and -1.45, respectively.

For `CCCCCN1CC=CC23O[C@@H]4/C=C\CCC(C)OC(=O)C4[C@H]2C(=O)N(CCCCCO)[C@@H]3C1=O` (stereo not given in full), the composite z-score in experiment [1] is 0.16; in experiment [2] it was -0.499; in experiment [3], -0.0779; in [5], -0.57; in experiment [6], -0.77; in experiment [7] it was 0.361. For the same molecule, the composite z-score in experiment [8] is -0.501; in [9] it was -1.07; in [10] it was -0.362; in experiment [11], -1.38; in experiment [13], -0.594; in experiment [14] it was -0.476. Besides, the composite z-score is -0.561 in experiment [15]; -0.298 in experiment [16]; -0.147 in [17]; -0.24 in experiment [18]; -0.912 in experiment [19]; -0.937 in [20]. The z-score in [4] was -0.228 (inactive); in experiment [12], 0.0822.

Turning to `Cc1ccc(S[C@]2(C(=O)NC3CC3)CC(=O)N(C3CCCCC3)[C@@H]2c2ccc(CO)cc2I)cc1`, the composite z-score in experiment [1] came to 1.19; in experiment [2] it was 0.198; in experiment [3] it was 0.259; in [5], 0.796; in [6], 0.52; in experiment [7], 0.396. In addition, the composite z-score turned out to be 1.18 in experiment [8]; 0.0553 in [9]; 0.0315 in experiment [10]; 1.43 in experiment [11]; 0.0327 in [13]; 0.224 in experiment [14]. The composite z-score was 0.406 in experiment [15]; -0.154 in experiment [16]; -0.304 in experiment [17]; 0.45 in experiment [18]; -0.0758 in [19]; 0.874 in [20]. Further, the results for the z-score in experiment [4] and in experiment [12] were -0.575 (inactive) and -2.79, respectively.

Consider `COc1cccc(C(=O)O[C@H]2CC[C@]3(C)C4=C(CCC3C2(C)C)[C@]2(C)CC[C@H]([C@H](C)CCCC(C)C)[C@@]2(C)CC4)c1` (stereo not given in full), for which the composite z-score in [1] was 0.399; in experiment [2], -0.056; in experiment [3], -0.495; in experiment [5], 0.647; in [6] it was 0.495; in experiment [7], 0.527. The composite z-score was 0.459 in [8]; 0.389 in experiment [9]; 0.468 in experiment [10]; -0.212 in experiment [11]; 0.359 in experiment [13]; -0.0348 in [14]. Further, the composite z-score is -0.441 in experiment [15]; -0.202 in experiment [16]; -0.138 in experiment [17]; -0.0689 in experiment [18]; 0.105 in experiment [19]; 0.3 in experiment [20]. Further, the values for the z-score in [4] and in experiment [12] were -1.23 (inactive) and 0.004, respectively.

As to `CC(=O)NCCCC[C@@H]1NC(=O)[C@@H]2C[C@H](C(=O)NCCCCN(C)C)[C@H](c3ccc(O)cc3)N2C1=O`, the composite z-score in experiment [1] is -0.165; in experiment [2], -0.161; in experiment [3] it was 0.704; in experiment [5], -0.117; in experiment [6] it was 0.0247; in experiment [7], -0.588. The composite z-score in [8] is -0.723; in experiment [9], 0.295; in experiment [10], -0.727; in experiment [11], -0.989; in experiment [13] it was -0.594; in experiment [14] it was -0.487. The composite z-score in experiment [15] was 0.367; in [16], -0.124; in [17] it was -0.214; in [18], -0.23; in [19] it was 0.646; in [20] it was -0.602. In addition, the z-score is -1.12 (inactive) in experiment [4] and -0.581 in [12].

In the case of `CN(C)CCCNC(=O)[C@@]1(Cc2ccccc2I)c2ccccc2C(=O)N(Cc2ccccc2C(F)(F)F)[C@H]1c1ccc(CO)cc1`, the composite z-score in [1] is 0.278; in [2], 0.234; in [3] it was 0.86; in [5], -0.75; in experiment [6], 0.391; in experiment [7], -1.62. For the same molecule, the composite z-score in experiment [8] was -1.34; in [9], -1.33; in experiment [10] it was 0.094; in experiment [11] it was 0.973; in experiment [13], -1.2; in [14] it was -0.327. Moreover, the composite z-score was -0.149 in experiment [15]; -0.176 in experiment [16]; -0.138 in [17]; 0.612 in experiment [18]; 0.283 in experiment [19]; 0.376 in [20]. Moreover, the z-score in experiment [4] is -1.55 (inactive); in experiment [12] it was -3.4.

As for `COC(=O)c1ccc(C(O)C2C=CC3C(=O)N(C)C(=O)C3N2NC(=O)OC(C)(C)C)o1` (stereo not given), the composite z-score stood at 0.66 in experiment [1]; 0.49 in experiment [2]; 0.266 in experiment [3]; 0.558 in experiment [5]; 0.483 in experiment [6]; 0.557 in experiment [7]. The composite z-score in experiment [8] was 0.622; in experiment [9] it was -0.0526; in experiment [10], 0.399; in [11], 0.703; in experiment [13], 0.432; in experiment [14] it was 0.81. Further, the composite z-score was -0.493 in [15]; 0.112 in experiment [16]; -0.0904 in [17]; 0.672 in experiment [18]; 2.02 in experiment [19]; 0.977 in [20]. For the same molecule, the z-score in [4] is 1.26 (inactive); in experiment [12], -0.104.
